Holding throughout (experiment): DAPPL (digital affinity profiling via proximity ligation, sequencing); 10 mM Tris-HCl pH 7.5, 50 mM NaCl, 1 mM DTT, 4% glycerol, room temperature, 30 min; GST-TFs on glutathione beads, 16-mer random dsDNA library, 0.1% formaldehyde crosslink after washing; high values mean tight binding
The target of assay [1] is T1, FLI1 (Homo sapiens, UniProt Q01543 1-452).
T1 sequence: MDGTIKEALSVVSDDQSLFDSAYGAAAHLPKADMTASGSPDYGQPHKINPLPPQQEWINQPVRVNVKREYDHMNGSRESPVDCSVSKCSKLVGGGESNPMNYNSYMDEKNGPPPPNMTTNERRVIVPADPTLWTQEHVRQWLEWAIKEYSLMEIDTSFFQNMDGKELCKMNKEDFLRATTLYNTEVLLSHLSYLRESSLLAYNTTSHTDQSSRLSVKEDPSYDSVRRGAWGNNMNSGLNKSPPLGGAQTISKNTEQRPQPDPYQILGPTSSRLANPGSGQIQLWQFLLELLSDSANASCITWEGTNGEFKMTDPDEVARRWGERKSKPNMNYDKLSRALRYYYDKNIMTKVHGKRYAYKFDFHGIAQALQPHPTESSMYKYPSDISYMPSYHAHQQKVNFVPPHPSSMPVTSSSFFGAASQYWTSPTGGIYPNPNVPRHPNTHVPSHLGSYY
The conditions noted are these: protein: recombinant; tags: N-terminal GST; dsDNA, one strand shown. A digest of the protocol: (§1)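 Binding signal is given per hexamer as its read frequency for a factor divided by its frequency in the tag-only sample. GST-fused human transcription factors were expressed in yeast, captured on glutathione beads, barcoded with DNA and pooled with that sample, then incubated with 200 nmole of a 16-mer random double-stranded DNA library in Tris/NaCl/DTT/glycerol buffer for 30 min at room temperature. The pools were then washed, crosslinked, proximity-ligated, amplified by PCR and sequenced on an Illumina NextSeq500.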

The target in assay [2] is T2, ELK1 (Homo sapiens, UniProt P19419 1-428).
T2 sequence: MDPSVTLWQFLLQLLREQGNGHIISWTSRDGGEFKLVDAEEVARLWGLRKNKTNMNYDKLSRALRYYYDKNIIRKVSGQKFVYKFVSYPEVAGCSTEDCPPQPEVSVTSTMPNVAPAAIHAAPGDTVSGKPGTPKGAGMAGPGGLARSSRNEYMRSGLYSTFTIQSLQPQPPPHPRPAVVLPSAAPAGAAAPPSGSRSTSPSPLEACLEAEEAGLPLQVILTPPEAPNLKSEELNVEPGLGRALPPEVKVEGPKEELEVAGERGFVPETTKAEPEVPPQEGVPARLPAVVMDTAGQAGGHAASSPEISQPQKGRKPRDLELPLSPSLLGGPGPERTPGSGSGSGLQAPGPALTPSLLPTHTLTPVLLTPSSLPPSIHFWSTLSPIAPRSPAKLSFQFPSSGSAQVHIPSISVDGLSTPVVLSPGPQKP
To be noted: protein: recombinant; tags: N-terminal GST; dsDNA, one strand shown. A digest of the protocol: as §1

Assay [3] addresses ELF1 (Homo sapiens, UniProt P32519 1-619). To be noted: protein: recombinant; tags: N-terminal GST; dsDNA, one strand shown. In short, it runs like this: as §1
In assay [4] the target is ETV5 (Homo sapiens, UniProt P41161 1-510). To be noted: protein: recombinant; tags: N-terminal GST; dsDNA, one strand shown. A digest of the protocol: as §1
The target in assay [5] is HSF1 (Homo sapiens, UniProt Q00613 1-529). To be noted: protein: recombinant; tags: N-terminal GST; chain copies: 3; dsDNA, one strand shown. In short, it runs like this:
as §1

Assay [6] has as its target T3, ELK4 (Homo sapiens, UniProt P28324-2 1-405).
T3 sequence: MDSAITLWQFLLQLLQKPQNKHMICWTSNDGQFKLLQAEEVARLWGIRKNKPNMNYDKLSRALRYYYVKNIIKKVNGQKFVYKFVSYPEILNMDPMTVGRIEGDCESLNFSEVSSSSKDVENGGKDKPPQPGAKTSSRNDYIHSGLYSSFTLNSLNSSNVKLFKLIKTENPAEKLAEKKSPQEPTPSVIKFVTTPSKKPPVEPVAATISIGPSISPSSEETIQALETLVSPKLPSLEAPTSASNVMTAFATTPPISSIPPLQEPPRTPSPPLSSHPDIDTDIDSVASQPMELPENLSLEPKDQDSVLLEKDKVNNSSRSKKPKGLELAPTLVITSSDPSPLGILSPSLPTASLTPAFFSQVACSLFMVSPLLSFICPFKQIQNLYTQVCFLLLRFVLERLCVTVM
The conditions noted are these: protein: recombinant; tags: N-terminal GST; dsDNA, one strand shown. In short, it runs like this:
as §1

Assay [7] deals with T4, ELF3 (Homo sapiens, UniProt P78545 1-371).
T4 sequence: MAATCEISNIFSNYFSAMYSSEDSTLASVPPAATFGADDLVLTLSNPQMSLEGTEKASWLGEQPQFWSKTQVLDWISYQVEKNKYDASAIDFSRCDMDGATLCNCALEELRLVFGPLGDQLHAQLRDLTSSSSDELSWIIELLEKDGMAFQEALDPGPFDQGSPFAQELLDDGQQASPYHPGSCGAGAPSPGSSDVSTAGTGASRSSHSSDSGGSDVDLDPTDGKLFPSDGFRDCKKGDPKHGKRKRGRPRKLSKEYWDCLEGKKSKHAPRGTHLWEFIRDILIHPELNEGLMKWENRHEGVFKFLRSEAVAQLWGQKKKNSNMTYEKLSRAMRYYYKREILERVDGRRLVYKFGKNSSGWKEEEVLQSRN
The conditions noted are these: protein: recombinant; tags: N-terminal GST; dsDNA, one strand shown. In short, it runs like this: as §1

For assay [8], the target named is CRX (Homo sapiens, UniProt O43186 1-299). The conditions noted are these: protein: recombinant; tags: N-terminal GST; dsDNA, one strand shown. In short, it runs like this:
as §1

For assay [9], the target named is T5, GABPA (Homo sapiens, UniProt Q06546 1-454).
T5 sequence: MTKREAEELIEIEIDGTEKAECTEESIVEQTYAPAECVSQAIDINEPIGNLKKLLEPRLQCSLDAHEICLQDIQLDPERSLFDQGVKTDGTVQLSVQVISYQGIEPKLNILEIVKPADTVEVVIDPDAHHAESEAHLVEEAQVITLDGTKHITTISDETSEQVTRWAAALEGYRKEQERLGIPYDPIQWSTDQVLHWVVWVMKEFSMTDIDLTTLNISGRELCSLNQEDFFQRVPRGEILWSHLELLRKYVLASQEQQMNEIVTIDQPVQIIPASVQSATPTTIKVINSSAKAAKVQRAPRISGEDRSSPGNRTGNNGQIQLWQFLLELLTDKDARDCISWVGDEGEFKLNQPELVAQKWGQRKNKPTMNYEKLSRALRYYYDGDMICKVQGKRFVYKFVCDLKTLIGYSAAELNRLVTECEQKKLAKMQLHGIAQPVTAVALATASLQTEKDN
The conditions noted are these: protein: recombinant; tags: N-terminal GST; dsDNA, one strand shown. In short, it runs like this: as §1

The target of assay [10] is T6, ERG (Homo sapiens, UniProt P11308 1-479).
T6 sequence: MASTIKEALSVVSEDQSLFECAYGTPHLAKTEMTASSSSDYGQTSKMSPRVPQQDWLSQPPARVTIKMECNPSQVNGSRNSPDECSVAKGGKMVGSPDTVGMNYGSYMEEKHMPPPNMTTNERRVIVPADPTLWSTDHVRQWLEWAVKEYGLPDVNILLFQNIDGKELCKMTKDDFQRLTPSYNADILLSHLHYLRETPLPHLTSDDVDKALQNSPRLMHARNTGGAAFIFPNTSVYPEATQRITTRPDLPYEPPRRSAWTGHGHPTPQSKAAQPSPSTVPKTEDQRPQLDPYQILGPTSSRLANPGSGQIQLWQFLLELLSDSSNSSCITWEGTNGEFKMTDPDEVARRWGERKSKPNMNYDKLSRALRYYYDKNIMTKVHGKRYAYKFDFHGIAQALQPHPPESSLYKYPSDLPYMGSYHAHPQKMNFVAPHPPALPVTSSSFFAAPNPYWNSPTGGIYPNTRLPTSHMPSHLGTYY
To be noted: protein: recombinant; tags: N-terminal GST; dsDNA, one strand shown. A digest of the protocol:
as §1

For assay [11], the target named is T7, EHF (Homo sapiens, UniProt Q9NZC4 1-300).
T7 sequence: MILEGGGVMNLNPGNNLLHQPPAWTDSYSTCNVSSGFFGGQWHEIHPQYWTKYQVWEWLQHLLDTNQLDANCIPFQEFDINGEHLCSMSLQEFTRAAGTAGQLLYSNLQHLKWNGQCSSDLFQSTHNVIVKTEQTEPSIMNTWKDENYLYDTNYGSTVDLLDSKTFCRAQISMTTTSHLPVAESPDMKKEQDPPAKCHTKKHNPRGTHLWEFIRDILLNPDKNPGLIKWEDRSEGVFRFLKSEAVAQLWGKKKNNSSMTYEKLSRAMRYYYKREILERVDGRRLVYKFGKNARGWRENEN
To be noted: protein: recombinant; tags: N-terminal GST; dsDNA, one strand shown. In short, it runs like this:
as §1

Assay [12] has as its target SPI1 (Homo sapiens, UniProt P17947 1-270). To be noted: protein: recombinant; tags: N-terminal GST; dsDNA, one strand shown. A digest of the protocol:
as §1

Assay [13] has as its target T8, ELK3 (Homo sapiens, UniProt P41970 1-407).
T8 sequence: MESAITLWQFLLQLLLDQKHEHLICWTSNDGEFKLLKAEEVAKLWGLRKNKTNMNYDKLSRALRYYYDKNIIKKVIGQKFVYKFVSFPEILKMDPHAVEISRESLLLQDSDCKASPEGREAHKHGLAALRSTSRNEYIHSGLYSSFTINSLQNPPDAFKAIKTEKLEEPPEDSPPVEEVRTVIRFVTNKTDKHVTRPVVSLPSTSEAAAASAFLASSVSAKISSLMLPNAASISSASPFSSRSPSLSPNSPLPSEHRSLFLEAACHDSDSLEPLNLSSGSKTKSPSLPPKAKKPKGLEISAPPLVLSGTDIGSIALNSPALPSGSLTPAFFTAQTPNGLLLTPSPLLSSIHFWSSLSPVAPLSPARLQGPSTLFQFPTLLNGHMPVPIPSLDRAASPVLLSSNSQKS
The conditions noted are these: protein: recombinant; tags: N-terminal GST; dsDNA, one strand shown. In short, it runs like this: as §1

In assay [14] the target is T9, FEV (Homo sapiens, UniProt Q99581 1-238).
T9 sequence: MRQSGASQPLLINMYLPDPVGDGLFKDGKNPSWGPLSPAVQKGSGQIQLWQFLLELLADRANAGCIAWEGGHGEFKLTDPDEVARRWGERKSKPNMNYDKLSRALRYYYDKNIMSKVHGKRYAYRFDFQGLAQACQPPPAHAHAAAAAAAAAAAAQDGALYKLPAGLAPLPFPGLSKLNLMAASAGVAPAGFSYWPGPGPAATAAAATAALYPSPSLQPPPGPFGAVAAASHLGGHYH
The conditions noted are these: protein: recombinant; tags: N-terminal GST; dsDNA, one strand shown. In short, it runs like this:
as §1

In assay [15] the target is T10, ETV2 (Homo sapiens, UniProt O00321 1-342).
T10 sequence: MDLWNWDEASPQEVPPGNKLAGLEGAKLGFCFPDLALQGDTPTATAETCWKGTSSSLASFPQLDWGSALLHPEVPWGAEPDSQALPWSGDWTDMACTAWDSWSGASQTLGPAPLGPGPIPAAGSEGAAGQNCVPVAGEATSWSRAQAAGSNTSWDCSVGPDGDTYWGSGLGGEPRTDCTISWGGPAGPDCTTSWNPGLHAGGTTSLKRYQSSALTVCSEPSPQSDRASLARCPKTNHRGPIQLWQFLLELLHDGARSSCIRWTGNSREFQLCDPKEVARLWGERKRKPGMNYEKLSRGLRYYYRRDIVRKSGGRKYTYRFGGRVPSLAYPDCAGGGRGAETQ
The conditions noted are these: protein: recombinant; tags: N-terminal GST; dsDNA, one strand shown. A digest of the protocol: as §1

The target in assay [16] is ETV1 (Homo sapiens, UniProt P50549 1-477). To be noted: protein: recombinant; tags: N-terminal GST; dsDNA, one strand shown. In short, it runs like this:
as §1

Sequence of HSF1 (Q00613 whole entry): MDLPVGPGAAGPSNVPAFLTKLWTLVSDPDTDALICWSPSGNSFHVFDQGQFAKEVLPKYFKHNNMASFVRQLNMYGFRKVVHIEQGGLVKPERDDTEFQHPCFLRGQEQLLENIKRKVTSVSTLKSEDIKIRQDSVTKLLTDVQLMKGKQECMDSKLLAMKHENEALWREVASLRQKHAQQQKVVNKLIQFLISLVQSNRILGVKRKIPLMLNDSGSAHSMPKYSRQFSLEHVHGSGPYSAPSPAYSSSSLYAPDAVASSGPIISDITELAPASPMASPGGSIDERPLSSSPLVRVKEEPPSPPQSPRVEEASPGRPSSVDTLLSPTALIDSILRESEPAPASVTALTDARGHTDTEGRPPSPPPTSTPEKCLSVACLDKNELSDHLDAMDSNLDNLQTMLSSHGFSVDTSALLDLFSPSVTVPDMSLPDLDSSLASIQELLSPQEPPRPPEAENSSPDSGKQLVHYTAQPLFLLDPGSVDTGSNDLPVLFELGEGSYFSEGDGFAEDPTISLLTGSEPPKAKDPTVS
Sequence of CRX (O43186 whole entry): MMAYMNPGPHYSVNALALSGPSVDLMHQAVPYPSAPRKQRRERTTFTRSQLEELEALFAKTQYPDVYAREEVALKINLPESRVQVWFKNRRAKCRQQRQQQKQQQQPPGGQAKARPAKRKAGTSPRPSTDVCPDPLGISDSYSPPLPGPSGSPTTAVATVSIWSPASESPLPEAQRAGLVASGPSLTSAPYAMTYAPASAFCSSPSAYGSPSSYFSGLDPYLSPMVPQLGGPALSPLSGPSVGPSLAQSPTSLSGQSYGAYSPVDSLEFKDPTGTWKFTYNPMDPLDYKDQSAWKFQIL
Sequence of ETV5 (P41161 whole entry): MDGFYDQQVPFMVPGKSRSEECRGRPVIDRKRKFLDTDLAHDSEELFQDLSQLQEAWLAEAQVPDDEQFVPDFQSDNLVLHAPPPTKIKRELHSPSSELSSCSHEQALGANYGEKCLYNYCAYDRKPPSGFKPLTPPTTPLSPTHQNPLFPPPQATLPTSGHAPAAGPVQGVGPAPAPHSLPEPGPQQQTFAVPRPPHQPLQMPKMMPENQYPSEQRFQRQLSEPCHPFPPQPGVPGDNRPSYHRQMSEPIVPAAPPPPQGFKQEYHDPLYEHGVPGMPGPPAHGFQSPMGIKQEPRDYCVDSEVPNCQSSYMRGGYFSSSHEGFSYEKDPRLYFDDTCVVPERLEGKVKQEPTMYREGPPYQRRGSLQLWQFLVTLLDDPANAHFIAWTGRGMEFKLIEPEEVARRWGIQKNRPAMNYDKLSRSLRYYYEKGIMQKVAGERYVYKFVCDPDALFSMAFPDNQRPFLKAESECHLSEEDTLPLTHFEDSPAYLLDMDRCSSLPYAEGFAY
Sequence of ELF1 (P32519 whole entry): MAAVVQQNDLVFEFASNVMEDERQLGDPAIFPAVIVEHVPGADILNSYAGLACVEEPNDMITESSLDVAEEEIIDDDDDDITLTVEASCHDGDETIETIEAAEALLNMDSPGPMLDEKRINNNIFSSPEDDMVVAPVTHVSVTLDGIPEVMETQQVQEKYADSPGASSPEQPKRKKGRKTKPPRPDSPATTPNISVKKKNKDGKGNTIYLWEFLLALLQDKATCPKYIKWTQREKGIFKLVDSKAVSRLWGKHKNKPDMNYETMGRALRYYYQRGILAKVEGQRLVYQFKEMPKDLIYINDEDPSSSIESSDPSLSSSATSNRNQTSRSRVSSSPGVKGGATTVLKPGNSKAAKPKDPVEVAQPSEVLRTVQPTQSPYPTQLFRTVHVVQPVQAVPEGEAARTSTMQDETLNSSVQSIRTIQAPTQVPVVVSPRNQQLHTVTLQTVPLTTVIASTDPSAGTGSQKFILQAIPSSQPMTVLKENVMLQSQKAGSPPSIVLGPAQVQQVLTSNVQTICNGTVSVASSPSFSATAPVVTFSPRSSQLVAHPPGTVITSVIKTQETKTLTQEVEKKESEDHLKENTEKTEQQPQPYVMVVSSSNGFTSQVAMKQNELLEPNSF
Sequence of ETV1 (P50549 whole entry): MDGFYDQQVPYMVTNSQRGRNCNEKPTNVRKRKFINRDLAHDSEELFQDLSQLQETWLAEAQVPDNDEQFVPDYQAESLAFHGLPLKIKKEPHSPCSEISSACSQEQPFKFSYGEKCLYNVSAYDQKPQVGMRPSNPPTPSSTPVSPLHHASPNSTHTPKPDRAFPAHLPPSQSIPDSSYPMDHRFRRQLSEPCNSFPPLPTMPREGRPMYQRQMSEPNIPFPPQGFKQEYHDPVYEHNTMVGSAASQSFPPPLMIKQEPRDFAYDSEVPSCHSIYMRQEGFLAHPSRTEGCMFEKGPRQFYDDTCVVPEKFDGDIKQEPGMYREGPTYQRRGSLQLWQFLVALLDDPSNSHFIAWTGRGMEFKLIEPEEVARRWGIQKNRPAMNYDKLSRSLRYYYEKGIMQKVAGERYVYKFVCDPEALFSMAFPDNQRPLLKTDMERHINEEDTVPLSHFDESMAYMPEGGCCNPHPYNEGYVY

Regarding CCTAGA, the binding signal in assay [1] was 1.04 fold enrichment (6-mer frequency, TF over GST control); in [2], 1.01 fold enrichment (6-mer frequency, TF over GST control); in [3], 1.02 fold enrichment (6-mer frequency, TF over GST control); in assay [4], 1.01 fold enrichment (6-mer frequency, TF over GST control); in [5], 1.88 fold enrichment (6-mer frequency, TF over GST control); in assay [6], 1.07 fold enrichment (6-mer frequency, TF over GST control). Moreover, the binding signal in assay [7] was 1.12 fold enrichment (6-mer frequency, TF over GST control); in assay [8], 1.22 fold enrichment (6-mer frequency, TF over GST control).

As for GGCATT, the binding signal was 1.08 fold enrichment (6-mer frequency, TF over GST control) in assay [1]; 1.05 fold enrichment (6-mer frequency, TF over GST control) in assay [2]; 1.04 fold enrichment (6-mer frequency, TF over GST control) in assay [9]; 1.04 fold enrichment (6-mer frequency, TF over GST control) in assay [10]; 1.01 fold enrichment (6-mer frequency, TF over GST control) in assay [11]; 1.05 fold enrichment (6-mer frequency, TF over GST control) in [12]. The binding signal in [13] is 1.14 fold enrichment (6-mer frequency, TF over GST control); in [14] it was 1.04 fold enrichment (6-mer frequency, TF over GST control); in assay [4], 1.05 fold enrichment (6-mer frequency, TF over GST control); in [5], 1.12 fold enrichment (6-mer frequency, TF over GST control); in assay [6] it was 1.08 fold enrichment (6-mer frequency, TF over GST control); in [15] it was 1.02 fold enrichment (6-mer frequency, TF over GST control). The binding signal in assay [8] was 1.29 fold enrichment (6-mer frequency, TF over GST control); in [16] it was 1.1 fold enrichment (6-mer frequency, TF over GST control).

The record behind these values is publication PMC7862700, “An all-to-all approach to the identification of sequence-specific readers for epigenetic DNA modifications on cytosine”.
